# Several values for one entry are separate records, joined by “and”; a condition that tells them apart may be missing. Equal entries are not always repeated. More than one record can exist for a structure, and the calls need not agree. Activity calls are given as the source filed them. How the source made its calls: active means hit-call score of the fitted dose curve at least 0.9, where 1 is the maximum; inactive means score below 0.9.
# Tests used:
# [1] = read-out: Epidermal growth factor receptor (EGFR), EGFR (gene 1956); experiment: BSK_BE3C_EGFR: BioMAP Diversity Plus: BE3C Assay for Epidermal growth factor receptor (EGFR) Biomarker Activity (AID 2284281); settings: primary human bronchial epithelial cells
# Procedure, shortened: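 Human primary bronchial epithelial cells (BE3C system) dosed with chemicals; EGFR measured by ELISA at 24 h, fitted in the positive direction relative to DMSO. Cytotoxicity tracked in parallel cultures by SRB total-protein staining.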
# KRT18 (gene 3875) = experiment: BSK_BE3C_Keratin818: BioMAP Diversity Plus: BE3C Assay for Keratin 818 Biomarker Activity (AID 2284282); settings: primary human bronchial epithelial cells
# Procedure, shortened: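 BE3C: human bronchial epithelial primary cells, 24 h exposure, Keratin 8/18 ELISA; DMSO = negative control/baseline; cytotoxicity by parallel SRB stain (0.1% SRB after 10% TCA fixation, 560 nm).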
# [2] = read-out: Matrix Metallopeptidase 9 (MMP9), MMP9 (gene 4318); experiment: BSK_BE3C_MMP9: BioMAP Diversity Plus: BE3C Assay for Matrix Metallopeptidase 9 (MMP9) Biomarker Activity (AID 2284283); settings: primary human bronchial epithelial cells
# Procedure, shortened: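 Human primary bronchial epithelial cells exposed 24 h to compound. MMP9 quantified by ELISA. SRB total-protein staining of parallel cultures assesses cytotoxicity. Positive-direction fit relative to DMSO.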
# [3] = read-out: Plasminogen activator inhibitor-1 (PAI1), SERPINE1 (gene 5054); experiment: BSK_CASM3C_PAI1: BioMAP Diversity Plus: CASM3C Assay for Plasminogen activator inhibitor-1 (PAI1) Biomarker Activity (AID 2284284); settings: primary human coronary artery smooth muscle cells;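 further: PAI-1 protein level measured by ELISA 24 h after dosing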
# [4] = read-out: Monocyte Chemoattractant Protein-1 (MCP1), CCL2 (gene 6347); experiment: BSK_hDFCGF_MCP1: BioMAP Diversity Plus: hDFCGF Assay for Monocyte Chemoattractant Protein-1 (MCP1) Biomarker Activity (AID 2284285); settings: primary human foreskin fibroblasts
# Procedure, shortened: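 Human foreskin fibroblasts (hDFCGF system) were exposed to compound and secreted MCP-1 was measured by ELISA after 24 hours. Activity was fitted relative to DMSO. Cytotoxicity was checked by SRB total-protein staining in parallel cultures.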
# [5] = read-out: Vascular cell adhesion molecule 1 (VCAM1), VCAM1 (gene 7412); experiment: BSK_IMphg_VCAM1: BioMAP Diversity Plus: IMphg Assay for Vascular cell adhesion molecule 1 (VCAM1) Biomarker Activity (AID 2284286); settings: primary human endothelial cells with macrophages
# Procedure, shortened: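 Human venular endothelial cells co-cultured with macrophages; VCAM-1 quantified by ELISA 24 h after dosing, fitted in the positive direction against DMSO. Cytotoxicity was checked in parallel cultures by SRB total-protein staining (0.1% SRB after 10% TCA fixation, 560 nm).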
# [6] = read-out: Intercellular Adhesion Molecule 1 (ICAM1), ICAM1 (gene 3383); experiment: BSK_hDFCGF_ICAM1: BioMAP Diversity Plus: hDFCGF Assay for Intercellular Adhesion Molecule 1 (ICAM1) Biomarker Activity (AID 2284287); settings: primary human foreskin fibroblasts
# Procedure, shortened: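 Primary human foreskin fibroblasts (hDFCGF system) dosed with chemical; ICAM-1 quantified by ELISA at 24 h relative to DMSO. Parallel SRB total-protein staining to assess overt cytotoxicity.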
# CD40, CD40 (gene 958) = experiment: BSK_IMphg_CD40: BioMAP Diversity Plus: IMphg Assay for CD40 Biomarker Activity (AID 2284288); settings: primary human endothelial cells with macrophages
# Procedure, shortened: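 Venular endothelial cells co-cultured with macrophages (human primary), CD40 measured by ELISA 24 h after dosing. Positive-direction fit vs DMSO baseline; cytotoxicity tracked by SRB total-protein staining in parallel cultures.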
# [7] = read-out: TIMP metallopeptidase inhibitor 2 (TIMP2), TIMP2 (gene 7077); experiment: BSK_hDFCGF_TIMP2: BioMAP Diversity Plus: hDFCGF Assay for TIMP metallopeptidase inhibitor 2 (TIMP2) Biomarker Activity (AID 2284289); settings: primary human foreskin fibroblasts
# Procedure, shortened: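 Primary human foreskin fibroblasts in the hDFCGF system, dosed for 24 h; TIMP-2 level measured by ELISA, fitted in the positive direction against DMSO; cytotoxicity checked in parallel by sulforhodamine B total protein staining.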
# [8] = read-out: Interleukin-1 alpha (IL1a), IL1A (gene 3552); experiment: BSK_IMphg_IL1a: BioMAP Diversity Plus: IMphg Assay for Interleukin-1 alpha (IL1a) Biomarker Activity (AID 2284290); settings: primary human endothelial cells with macrophages
# Procedure, shortened: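 Human venular endothelial cells co-cultured with macrophages, IMphg system. IL-1α is measured by ELISA 24 h after dosing and fitted in the positive direction against DMSO. Cytotoxicity is assessed by SRB staining of parallel cultures.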
# [9] = BSK_IMphg_SRB: Viability Assessment in the BioMAP Diversity Plus: IMphg Assay (AID 2284292); settings: primary human endothelial cells with macrophages;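 further: measured one day after compound addition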
# Procedure, shortened: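 Human venular endothelial cells with macrophages, 24 h after chemical dosing; total protein by 0.1% SRB staining after 10% TCA fixation, read at 560 nm. Positive-direction fitting versus DMSO baseline.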
# [10] = read-out: Macrophage colony-stimulating factor (MCSF), CSF1 (gene 1435); experiment: BSK_IMphg_MCSF: BioMAP Diversity Plus: IMphg Assay for Macrophage colony-stimulating factor (MCSF) Biomarker Activity (AID 2284293); settings: primary human endothelial cells with macrophages
# Procedure, shortened: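 Co-culture of human venular endothelial cells and macrophages, 24 hours of chemical exposure. M-CSF quantified by ELISA, with parallel SRB total-protein staining for cytotoxicity; activity fitted relative to DMSO.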
# [11] = read-out: Interleukin-10 (IL10), IL10 (gene 3586); experiment: BSK_IMphg_IL10: BioMAP Diversity Plus: IMphg Assay for Interleukin-10 (IL10) Biomarker Activity (AID 2284294); settings: primary human endothelial cells with macrophages
# Procedure, shortened: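 Human venular endothelial cells cocultured with macrophages, dosed 24 h; IL-10 measured by ELISA, activity relative to DMSO. Cytotoxicity assessed in parallel cultures by sulforhodamine B total-protein staining.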
# [12] = read-out: Thrombomodulin, THBD (gene 7056); experiment: BSK_LPS_Thrombomodulin: BioMAP Diversity Plus: LPS Assay for Thrombomodulin Biomarker Activity (AID 2284296); settings: primary human HUVEC with PBMC
# Procedure, shortened: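 Human umbilical vein endothelial cells co-cultured with PBMC and stimulated with LPS; cell-surface thrombomodulin measured by ELISA 24 hours after compound. Gain or loss versus DMSO; cytotoxicity checked by SRB staining in parallel cultures.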
# [13] = BSK_IMphg_SRB.Mphg: Macrophage Viability Assessment in the BioMAP Diversity Plus: IMphg Assay (AID 2284295); settings: primary human endothelial cells with macrophages
# Procedure, shortened: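 Venular endothelial cells co-cultured with macrophages, read 24 h after dosing. Total protein measured by 0.1% SRB staining after 10% TCA fixation, absorbance at 560 nm. Fitted in positive direction against DMSO baseline.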
# [14] = read-out: E-selectin (Homo sapiens) (UniProt P16581); experiment: BSK_IMphg_ESelectin: BioMAP Diversity Plus: IMphg Assay for Eselectin Biomarker Activity (AID 2284291); settings: primary human endothelial cells with macrophages
# Procedure, shortened: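 Human venular endothelial cell–macrophage co-culture, E-selectin measured by ELISA 24 h after chemical dosing. Signal fitted in the positive direction against DMSO as negative control and baseline.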
# Chain of E-selectin (Homo sapiens) (P16581 whole entry, looked up): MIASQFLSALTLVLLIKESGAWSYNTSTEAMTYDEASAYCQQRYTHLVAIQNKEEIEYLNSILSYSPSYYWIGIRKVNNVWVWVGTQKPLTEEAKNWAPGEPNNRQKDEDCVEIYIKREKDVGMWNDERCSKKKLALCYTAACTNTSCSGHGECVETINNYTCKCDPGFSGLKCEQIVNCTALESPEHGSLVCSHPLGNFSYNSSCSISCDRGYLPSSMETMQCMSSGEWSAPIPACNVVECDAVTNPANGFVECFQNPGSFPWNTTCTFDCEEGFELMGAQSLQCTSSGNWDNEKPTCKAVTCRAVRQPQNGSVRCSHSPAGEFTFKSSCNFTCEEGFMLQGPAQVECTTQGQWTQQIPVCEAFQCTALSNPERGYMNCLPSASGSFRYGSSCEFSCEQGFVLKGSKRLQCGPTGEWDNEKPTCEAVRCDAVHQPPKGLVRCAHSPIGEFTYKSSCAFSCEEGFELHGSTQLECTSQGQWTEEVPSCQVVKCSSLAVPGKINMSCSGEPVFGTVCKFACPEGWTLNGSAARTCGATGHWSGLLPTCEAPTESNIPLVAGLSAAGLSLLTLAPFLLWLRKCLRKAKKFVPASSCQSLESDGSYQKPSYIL
structure (smiles),measurement,setting,value
C=C(C)C(=O)OCC(F)(F)C(F)(F)C(F)(F)C(F)(F)C(F)(F)C(F)(F)C(F)(F)F,outcome,[1],inactive
same,outcome,KRT18 (gene 3875),inactive
same,outcome,[2],inactive
same,outcome,[3],inactive
same,outcome,[4],inactive
same,outcome,[5],inactive
same,outcome,[6],inactive
same,outcome,"CD40, CD40 (gene 958)",inactive
same,outcome,[7],inactive
same,outcome,[8],inactive
same,outcome,[9],inactive
same,outcome,[10],inactive
same,AC50,[11],3330 nM (active)
same,outcome,[11],inactive
same,outcome,[12],inactive
CCCCCCOC(=O)c1ccccc1O,outcome,[1],inactive
same,outcome,KRT18 (gene 3875),inactive
same,outcome,[2],inactive
same,outcome,[3],inactive
same,AC50,[4],18.2 µM (active) and 22.9 µM (active)
same,AC50,[6],37.9 µM (active) and 29.9 µM (active)
same,AC50,[7],31.2 µM (active) and 20.2 µM (active)
same,outcome,[12],inactive
CC(C)(C)C(=O)CC(=O)C(F)(F)C(F)(F)C(F)(F)F,outcome,[1],inactive
same,outcome,KRT18 (gene 3875),inactive
same,outcome,[2],inactive
same,outcome,[3],inactive
same,outcome,[4],inactive
same,outcome,[5],inactive
same,outcome,[6],inactive
same,outcome,"CD40, CD40 (gene 958)",inactive
same,outcome,[7],inactive
same,outcome,[8],inactive
same,outcome,[9],inactive
same,outcome,[10],inactive
same,outcome,[11],inactive
same,outcome,[13],inactive
same,outcome,[12],inactive
FC(F)(F)C(F)(F)CNCC(F)(F)C(F)(F)F,outcome,[1],inactive
same,outcome,KRT18 (gene 3875),inactive
same,outcome,[2],inactive
same,outcome,[3],inactive
same,outcome,[4],inactive
same,outcome,[5],inactive
same,outcome,[6],inactive
same,outcome,"CD40, CD40 (gene 958)",inactive
same,outcome,[7],inactive
same,outcome,[8],inactive
same,outcome,[14],inactive
same,outcome,[9],inactive
same,outcome,[10],inactive
same,outcome,[11],inactive
same,AC50,[12],227 nM (active)
same,outcome,[12],inactive
FC(F)(F)C(F)(F)C(F)(F)C(F)(F)C(F)(F)C(F)(F)C(F)(F)I,outcome,[1],inactive
same,outcome,KRT18 (gene 3875),inactive
same,outcome,[2],inactive
same,outcome,[3],inactive
same,outcome,[4],inactive
same,outcome,[5],inactive
same,outcome,[6],inactive
same,outcome,"CD40, CD40 (gene 958)",inactive
same,outcome,[7],inactive
same,outcome,[8],inactive
same,outcome,[9],inactive
same,outcome,[10],inactive
same,outcome,[11],inactive
same,outcome,[12],inactive
O=C(O)C(F)(OC(F)(F)C(F)(OC(F)(F)C(F)(F)C(F)(F)F)C(F)(F)F)C(F)(F)F (stereo unspecified),outcome,[1],inactive
same,outcome,KRT18 (gene 3875),inactive
same,outcome,[2],inactive
same,outcome,[3],inactive
same,outcome,[4],inactive
same,outcome,[5],inactive
same,outcome,[6],inactive
same,outcome,"CD40, CD40 (gene 958)",inactive
same,outcome,[7],inactive
same,outcome,[8],inactive
same,outcome,[9],inactive
same,outcome,[10],inactive
same,outcome,[11],inactive
same,outcome,[12],inactive
O=C(O)C(F)(F)C(F)(F)C(F)(F)C(F)(F)F,outcome,[1],inactive
same,outcome,KRT18 (gene 3875),inactive
same,outcome,[2],inactive
same,outcome,[3],inactive
same,outcome,[4],inactive
same,outcome,[5],inactive
same,outcome,[6],inactive
same,outcome,"CD40, CD40 (gene 958)",inactive
same,outcome,[7],inactive
same,outcome,[8],inactive
same,outcome,[9],inactive
same,outcome,[10],inactive
same,outcome,[11],inactive
same,outcome,[12],inactive
C=CC(F)(F)C(F)(F)C(F)(F)C(F)(F)C(F)(F)C(F)(F)C(F)(F)C(F)(F)F,outcome,[1],inactive
same,outcome,KRT18 (gene 3875),inactive
same,outcome,[2],inactive
same,outcome,[3],inactive
same,outcome,[4],inactive
same,outcome,[5],inactive
same,outcome,[6],inactive
same,outcome,"CD40, CD40 (gene 958)",inactive
same,outcome,[7],inactive
same,outcome,[8],inactive
same,outcome,[9],inactive
same,outcome,[10],inactive
same,outcome,[11],inactive
same,outcome,[13],inactive
same,outcome,[12],inactive
O=C(O)C(F)(F)C(F)(F)F,outcome,[1],inactive
same,outcome,KRT18 (gene 3875),inactive
same,outcome,[2],inactive
same,outcome,[3],inactive
same,outcome,[4],inactive
same,outcome,[5],inactive
same,outcome,[6],inactive
same,outcome,"CD40, CD40 (gene 958)",inactive
same,outcome,[7],inactive
same,outcome,[8],inactive
same,outcome,[9],inactive
same,outcome,[10],inactive
same,outcome,[11],inactive
same,outcome,[13],inactive
same,outcome,[12],inactive

# Source: PubChem BioAssay (EPA / NIEHS)
